Records with an inconclusive call do not appear. Activity calls are given as the source filed them. Unless noted, the call rests on the fitted dose curve; in most records, active means well fitted curve in the direction sought with a large enough effect; inconclusive means small, poorly fitted or top-dose-only effect, or another doubt; inactive means no such curve, though single readings can be large; an effect the other way counts as inactive or inconclusive.
Legend:
[1] = qHTS for differential inhibitors of proliferation of Plasmodium falciparum line 3D7 (AID 1876); further: potency means the concentration at half of the fitted maximal effect
[2] = qHTS for differential inhibitors of proliferation of Plasmodium falciparum line D10 (AID 1877);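 further: parasites grown with compound for 72 h before DNA staining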; further: potency means the concentration at half of the fitted maximal effect
[3] = qHTS for differential inhibitors of proliferation of Plasmodium falciparum line Dd2 (AID 1882); conditions: Potency: Plasmodium falciparum Dd2 proliferation inhibition; further: nearly all actives have a fitted effect of over 65% in size; further: potency means the concentration at half of the fitted maximal effect
In short: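 Dd2-infected erythrocytes (0.3% parasitemia, 2.5% hematocrit final) incubated with compound 72 h at 37 C, 5% CO2; lysed with saponin/Triton buffer containing SYBR Green I, incubated overnight in the dark, then read by fluorescence (485/535 nm). Normalized to 0.29 uM artemisinin and DMSO.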

[4] = qHTS for differential inhibitors of proliferation of Plasmodium falciparum line W2 (AID 1883); conditions: Potency: Plasmodium falciparum W2 proliferation inhibition;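 further: parasites grown with compound for 72 h before lysis and staining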; further: potency means the concentration at half of the fitted maximal effect
[5] = qHTS for differential inhibitors of proliferation of Plasmodium falciparum line HB3 (AID 1886); conditions: Potency: Plasmodium falciparum HB3 proliferation inhibition;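 further: parasites grown with compound for 72 h before SYBR Green readout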; further: potency means the concentration at half of the fitted maximal effect
[6] = qHTS Assay for Modulators of Human Peripheral Myelin Protein 22 (PMP22) Expression/Activity (AID 1967; active means well fitted curve in the direction sought with a large enough effect in the signal ratio; the % refers to the signal ratio)
In short: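 Quantitative HTS in a mouse Schwann cell line expressing dual click beetle luciferases: Pmp22 promoter (green) and control EF-alpha promoter (red). After 24h treatment, corrected green/red signal ratio gave %Activity relative to untreated cells.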

[7] = molecular target: Ferritin light chain (Equus caballus) (UniProt P02791); assay: qHTS Validation Assay for Identification of Novel General Anesthetics (AID 2323); further: series mostly up to about 77 µM
In short: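 Apoferritin from horse spleen (10 uM) was mixed with 1-aminoanthracene at 50% saturation in PBS, then compounds were added. After 10 min at room temperature, fluorescence was read (ex 380 nm, em 535 nm) and normalized to free-probe and complex controls.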

[8] = molecular target: RecQ-like DNA helicase BLM (Homo sapiens) (UniProt P54132); assay: qHTS Validation Assay for Inhibitors of Bloom's syndrome helicase (BLM) (AID 2364); further: potency means the concentration at half of the fitted maximal effect
In short: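 BLM 50 nM in 25 mM Tris-HCl pH 8.0, 5 mM NaCl, 2 mM MgCl2, 1 mM DTT, 0.01% Tween-20, 2.5 ug/ml poly(dI-dC); 15 min cpd preinc, RT. Start: 200 nM forked DNA + 2 mM ATP (final). TAMRA read, 2 reads 2 h apart.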

[9] = molecular target: ATP-dependent DNA helicase Q1 (Homo sapiens) (UniProt P46063); assay: qHTS Validation Assay for Inhibitors of RecQ-Like Dna Helicase 1 (RECQ1) (AID 2353); further: potency means the concentration at half of the fitted maximal effect
In short: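 50 nM RECQ1T1 preincubated 15 min with compound in Tris pH 8.0 buffer with MgCl2, DTT, Tween-20 and 2.5 ug/ml poly(dI-dC); started with 200 nM TAMRA/BHQ-2 forked duplex and 2 mM ATP. Unwinding read as fluorescence (525/598 nm), two reads 2 h apart.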

Measured: Potency

Chain of ATP-dependent DNA helicase Q1 (Homo sapiens) (P46063 whole entry, looked up): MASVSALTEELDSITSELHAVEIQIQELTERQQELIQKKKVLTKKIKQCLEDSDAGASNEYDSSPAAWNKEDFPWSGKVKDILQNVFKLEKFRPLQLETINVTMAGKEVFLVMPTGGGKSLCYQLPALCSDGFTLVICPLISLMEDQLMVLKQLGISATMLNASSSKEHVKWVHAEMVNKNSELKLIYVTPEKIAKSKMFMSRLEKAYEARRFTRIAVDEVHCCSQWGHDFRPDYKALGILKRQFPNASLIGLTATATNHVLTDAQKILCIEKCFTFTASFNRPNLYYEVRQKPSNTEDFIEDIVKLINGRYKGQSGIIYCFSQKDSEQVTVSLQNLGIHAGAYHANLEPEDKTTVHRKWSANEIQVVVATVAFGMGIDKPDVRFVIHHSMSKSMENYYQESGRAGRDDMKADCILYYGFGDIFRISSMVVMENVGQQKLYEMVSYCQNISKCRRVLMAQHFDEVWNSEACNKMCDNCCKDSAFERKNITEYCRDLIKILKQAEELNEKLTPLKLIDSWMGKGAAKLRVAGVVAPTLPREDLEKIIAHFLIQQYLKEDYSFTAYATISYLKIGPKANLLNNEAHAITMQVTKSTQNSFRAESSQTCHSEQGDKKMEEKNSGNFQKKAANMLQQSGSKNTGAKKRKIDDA
Chain of Ferritin light chain (Equus caballus) (P02791 2-175 limits assumed): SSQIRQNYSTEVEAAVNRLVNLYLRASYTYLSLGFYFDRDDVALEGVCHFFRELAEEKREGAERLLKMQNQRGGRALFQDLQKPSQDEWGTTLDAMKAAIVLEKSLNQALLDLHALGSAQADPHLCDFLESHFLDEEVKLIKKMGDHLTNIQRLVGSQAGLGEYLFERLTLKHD
Chain of RecQ-like DNA helicase BLM (Homo sapiens) (P54132 whole entry, looked up): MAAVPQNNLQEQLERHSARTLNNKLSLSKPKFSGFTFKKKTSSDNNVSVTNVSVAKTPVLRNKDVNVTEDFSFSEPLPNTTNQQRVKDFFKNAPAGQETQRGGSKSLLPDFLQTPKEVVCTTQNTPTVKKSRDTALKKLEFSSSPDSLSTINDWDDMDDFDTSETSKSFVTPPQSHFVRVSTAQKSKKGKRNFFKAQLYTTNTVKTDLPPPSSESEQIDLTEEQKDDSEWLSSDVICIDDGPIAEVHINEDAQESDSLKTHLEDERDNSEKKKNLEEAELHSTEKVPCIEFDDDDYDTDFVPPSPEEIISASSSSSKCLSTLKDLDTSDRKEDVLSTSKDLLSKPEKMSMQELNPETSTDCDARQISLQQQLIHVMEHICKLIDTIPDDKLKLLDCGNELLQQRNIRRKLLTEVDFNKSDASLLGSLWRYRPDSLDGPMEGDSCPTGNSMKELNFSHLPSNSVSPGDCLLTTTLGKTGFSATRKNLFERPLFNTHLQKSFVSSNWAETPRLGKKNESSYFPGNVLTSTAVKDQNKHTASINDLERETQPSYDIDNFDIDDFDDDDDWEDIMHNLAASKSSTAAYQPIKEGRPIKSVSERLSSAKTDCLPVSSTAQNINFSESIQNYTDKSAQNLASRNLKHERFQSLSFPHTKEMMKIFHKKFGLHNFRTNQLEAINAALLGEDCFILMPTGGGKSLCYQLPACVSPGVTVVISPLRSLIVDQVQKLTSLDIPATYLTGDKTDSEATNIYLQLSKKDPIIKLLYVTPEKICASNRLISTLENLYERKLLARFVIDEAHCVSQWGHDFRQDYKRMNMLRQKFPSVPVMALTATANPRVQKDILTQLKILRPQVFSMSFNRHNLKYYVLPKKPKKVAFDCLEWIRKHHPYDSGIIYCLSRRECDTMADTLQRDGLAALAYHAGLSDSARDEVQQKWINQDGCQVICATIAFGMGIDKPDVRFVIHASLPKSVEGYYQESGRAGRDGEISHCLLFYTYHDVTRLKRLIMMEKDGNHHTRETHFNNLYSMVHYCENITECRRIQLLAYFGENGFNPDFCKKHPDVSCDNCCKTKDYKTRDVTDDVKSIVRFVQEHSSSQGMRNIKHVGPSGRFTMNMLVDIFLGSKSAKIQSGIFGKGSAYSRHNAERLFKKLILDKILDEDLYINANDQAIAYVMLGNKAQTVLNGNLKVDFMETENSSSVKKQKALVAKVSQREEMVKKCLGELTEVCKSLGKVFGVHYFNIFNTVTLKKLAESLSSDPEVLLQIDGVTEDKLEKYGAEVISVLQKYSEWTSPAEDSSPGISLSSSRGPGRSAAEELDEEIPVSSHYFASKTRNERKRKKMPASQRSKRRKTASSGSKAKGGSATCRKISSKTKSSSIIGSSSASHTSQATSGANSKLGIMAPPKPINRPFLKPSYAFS

O=P(O)(O)C(Cl)(Cl)P(=O)(O)O
not listed: [9]
inactive: all other assays above

OC1CCCCC1N1CCC(c2ccccc2)CC1 (centres undefined)
active: [4] 10 µM
not listed: [8]
inactive: all other assays above

N[C@@]1(C(=O)O)CC[C@@H](C(=O)O)C1
not listed: [8]
inactive: all other assays above

CC(C)(C)c1cc(C=C(C#N)C#N)cc(C(C)(C)C)c1O
inactive: [9]
active: [1] 0.708 µM | [2] 1.12 µM | [3] 0.891 µM | [4] 0.355 µM | [5] 1 µM

NNC(=O)c1ccc(O)cc1
not listed: [6] | [8]
inactive: all other assays above

CN1CC[C@@]2(C)c3cc(O)ccc3N(C)C12 (some centres undefined)
inactive: [7] | [9]
active: [1] 11.2 µM | [2] 14.1 µM | [3] 12.6 µM | [4] 12.6 µM | [5] 8.91 µM

CCS(=O)(=O)Nc1cccc(C(=C2CCCCC2)c2cnc[nH]2)c1
active: [1] 11.2 µM | [2] 14.1 µM | [3] 10 µM | [4] 8.91 µM | [5] 12.6 µM
inactive: [9]

NNC(N)=O
not listed: [9]
inactive: all other assays above

CCCN(CCC)C1CCc2cccc(O)c2C1 (centres undefined)
not listed: [8]
inactive: all other assays above

c1ccc2c(c1)[I+]c1ccccc1-2
inactive: [7] | [9] | [8]
active: [1] 0.0708 µM | [2] 0.141 µM | [3] 1 µM | [4] 0.1 µM | [5] 0.0562 µM

CCCn1c(C)c(C(=O)c2ccc3ccccc3c2)c2ccccc21
active: [1] 10 µM | [2] 14.1 µM | [4] 10 µM | [5] 12.6 µM
inactive: [3] | [7] | [9]

C=CCN1C[C@@H](C)N([C@H](c2ccc(C(=O)N(CC)CC)cc2)c2cccc(OC)c2)C[C@@H]1C
active: [1] 3.16 µM | [2] 7.08 µM | [3] 8.91 µM | [4] 3.16 µM | [5] 4.47 µM

C/C(O)=C(\C#N)C(=O)Nc1cc(Br)ccc1Br
not listed: [8] | [9]
inactive: all other assays above

c1ccc2cc(CC3=NCCN3)ccc2c1
active: [4] 12.6 µM
inactive: all other assays above

NC(C(=O)O)c1cc(=O)[nH]o1 (centres undefined)
inactive: all assays above

Cc1o[nH]c(=O)c1CC(N)C(=O)O (centres undefined)
not listed: [8] | [9]
inactive: all other assays above

Cc1c2ccncc2c(C)c2c1[nH]c1ccccc12
inactive: [7] | [8]
active: [1] 0.447 µM | [2] 2 µM | [3] 1.12 µM | [4] 0.708 µM | [5] 1.41 µM

NCCCP(=O)(O)O
not listed: [6] | [8]
inactive: all other assays above

CC1OC1P(=O)(O)O (centres undefined)
not listed: [6] | [8]
inactive: all other assays above

CO[C@H]1CC=C2CCN3CCC4=C(CC(=O)OC4)[C@]23C1
not listed: [8]
inactive: all other assays above

O=C1C=CC(=O)C=C1
not listed: [8]
inactive: all other assays above

O=[N+]([O-])c1cc(O)c(O)c([N+](=O)[O-])c1
not listed: [6] | [9]
inactive: all other assays above

CC(C)CC(NP(=O)(O)O[C@@H]1O[C@@H](C)[C@H](O)[C@@H](O)[C@H]1O)C(=O)NC(Cc1c[nH]c2ccccc12)C(=O)O (some centres undefined)
inactive: all assays above

Oc1ccc2c3c1O[C@H]1c4oc5ccccc5c4C[C@@]4(O)C(C2)N(CC2CC2)CCC314 (some centres undefined)
inactive: [7] | [9] | [8]
active: [1] 7.94 µM | [2] 12.6 µM | [3] 10 µM | [4] 3.16 µM | [5] 11.2 µM

CP(=O)(O)C1=CCNCC1
not listed: [6] | [8]
inactive: all other assays above

Cc1[nH]c2ccc(O)cc2c1CCN
not listed: [8]
inactive: all other assays above

CCCN(CCC)[C@H]1CCc2c(F)ccc(O)c2C1
inactive: [7] | [9] | [8]
active: [1] 2 µM | [2] 2.24 µM | [3] 1.26 µM | [4] 0.447 µM | [5] 1.41 µM

NC(Cc1cc(O)c(O)cc1O)C(=O)O (centres undefined)
active: [9] 1.41 µM | [8] 3.16 µM
not listed: [6] | [7]
inactive: all other assays above

Ic1ccccc1CNC1C2CCN(CC2)C1C(c1ccccc1)c1ccccc1 (centres undefined)
active: [1] 5.01 µM | [2] 11.2 µM | [3] 3.16 µM | [4] 1.41 µM | [5] 11.2 µM
inactive: [8]

C[C@H](Cc1ccc2c(c1)OC(C(=O)O)(C(=O)O)O2)NC[C@H](O)c1cccc(Cl)c1
inactive: all assays above

NCC(CP(=O)(O)O)c1ccc(Cl)cc1 (centres undefined)
not listed: [6] | [9]
inactive: all other assays above

C#CCN[C@H](C)Cc1ccccc1
not listed: [9]
inactive: all other assays above

NC(=O)CI
not listed: [6] | [7] | [8]
inactive: all other assays above

C[N+](C)(C)CC#CCOC(=O)Nc1cccc(Cl)c1
inactive: [3] | [6] | [7] | [9]
active: [1] 12.6 µM | [2] 11.2 µM | [4] 12.6 µM

CC12NC(Cc3ccccc31)c1ccccc12 (centres undefined)
active: [4] 4.47 µM
not listed: [3] | [8]
inactive: all other assays above

CC(C)(C)c1o[nH]c(=O)c1CC(N)C(=O)O (centres undefined)
not listed: [4] | [8]
inactive: all other assays above

COc1ccc2[nH]c3c(c2c1)CCNC3
not listed: [4] | [6] | [9]
inactive: all other assays above

NC(N)=NOCC[C@H](N)C(=O)O
not listed: [4] | [6] | [8]
inactive: all other assays above

CCCCCCCCCCCCCC(=O)O[C@@H]1[C@@H](C)[C@@]2(O)[C@@H](C=C(CO)C[C@@]3(O)C(=O)C(C)=C[C@@H]23)C2C(C)(C)[C@@]21OC(C)=O (some centres undefined)
active: [1] 10 µM | [2] 11.2 µM | [4] 7.08 µM | [5] 12.6 µM

CC(Cc1ccc(OCC(=O)O)cc1)NCC(O)c1cccc(Cl)c1 (centres undefined)
not listed: [3] | [8] | [9]
inactive: all other assays above

CCN(CC)c1ncnc2c1ncn2[C@@H]1O[C@H](COP(=O)(O)OP(=O)(O)C(Br)(Br)P(=O)(O)O)[C@@H](O)[C@H]1O
not listed: [3] | [8]
inactive: all other assays above

NCC(O)c1cc(O)c(O)cc1F (centres undefined)
inactive: [1] | [2] | [3] | [5] | [7]

C[Se]C[C@H](N)C(=O)O
not listed: [3] | [6] | [8]
inactive: all other assays above

CCOC(=O)c1ncn2c1[C@@H]1CCCN1C(=O)c1cc(OC)ccc1-2
not listed: [4] | [6]
inactive: all other assays above

N#CC(C#N)=Cc1cc(O)c(O)c(O)c1
active: [1] 12.6 µM | [2] 12.6 µM | [4] 7.94 µM | [5] 11.2 µM
inactive: [7] | [9]

CC(=O)c1c(O)c(C)c(O)c(Cc2c(O)c3c(c(C(=O)/C=C/c4ccccc4)c2O)OC(C)(C)C=C3)c1O
active: [1] 3.98 µM | [2] 10 µM | [4] 3.55 µM | [5] 5.62 µM

C[N+](C)(C)CCOC(=O)CBr
not listed: [3] | [9]
inactive: all other assays above

CC(=O)NBr
not listed: [3]
inactive: all other assays above

CCCCCCC(C)(C)c1ccc([C@@H]2C[C@H](O)CC[C@H]2CCCO)c(O)c1
active: [1] 5.01 µM | [2] 7.94 µM | [4] 2.24 µM | [5] 2.82 µM

C=CCN1CC[C@]23c4c5ccc(O)c4O[C@H]2/C(=N/NC(=O)c2ccccc2)CC[C@@]3(O)[C@H]1C5
inactive: [6] | [7]
active: [1] 10 µM | [2] 3.16 µM | [4] 3.16 µM | [5] 11.2 µM

O=C(O)c1cc[c]([Hg][Cl])cc1
inactive: [7] | [9]
active: [1] 2.24 µM | [2] 1.12 µM | [4] 1.41 µM | [5] 5.01 µM
